PubChem BioAssay (NCI)
This is part of a sample that, as a whole, favours compounds with a hit. Of some 83,000 tested, about 20% had one in any assay.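 96-well plates, one dose, 48 hours. Percent growth reported; active if below 10.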 Unmarked numbers belong to inactive results. Active and inactive are the calls of the source.

Experiments:
Test in all cases: NCI-60 one-dose screen, 48 h (100 = growth as untreated, 0 = no growth, -100 = all killed)
Settings in all cases: 10 µM
T-47D breast = test system: T-47D breast
BT-549 breast = test system: BT-549 breast
MDA-MB-435 melanoma = test system: MDA-MB-435 melanoma
SW-620 colon = test system: SW-620 colon
MCF7 breast = test system: MCF7 breast
HCT-116 colon = test system: HCT-116 colon
HCC-2998 colon = test system: HCC-2998 colon
KM12 colon = test system: KM12 colon
MDA-MB-468 breast = test system: MDA-MB-468 breast

SMILES | growth (T-47D breast) | growth (BT-549 breast) | growth (MDA-MB-435 melanoma) | growth (SW-620 colon) | growth (MCF7 breast) | growth (HCT-116 colon) | growth (HCC-2998 colon) | growth (KM12 colon) | growth (MDA-MB-468 breast)
CC1=C2C(=C[C@@](C)(CO)[C@@H]2O)/C(=N\N)[C@](C)(O)C12CC2 | -11.8% (active) | -71.7% (active) | -63.8% (active) | -9.56% (active) | -6.87% (active) | 19.1% | -76.6% (active) | 7.94% (active) | -90.8% (active)
Cc1ccc(-c2cc(-c3cc4ccccc4nc3Cl)[nH]c(=O)n2)cc1 | 3.13% (active) | -76.8% (active) | 19.1% | -46.3% (active) | 1.81% (active) | -72.8% (active) | -1.29% (active) | -18.6% (active) | -7.37% (active)
Cn1cc(-c2cc(N)n3nc(-c4c[nH]c5ccc(Br)cc45)cc3n2)c2cc(Br)cnc21 | -74.7% (active) | -75.4% (active) | -46.3% (active) | -71.2% (active) | -79.5% (active) | -69.6% (active) | -98.1% (active) | -73.1% (active) | -98.3% (active)
[2H]C([2H])([2H])Oc1ccc2ncc(C#Cc3cncc(C(=O)Nc4ccc(CN5CCN(C)CC5)c(C(F)(F)F)c4)c3)n2n1 | -24.5% (active) | -57.5% (active) | -67.2% (active) | -67.8% (active) | -61% (active) | -29.5% (active) | -84.8% (active) | -94.1% (active) | -90.3% (active)
O=S(=O)(Nc1ncccn1)c1ccc(-n2c(-c3ccccc3)nc(-c3ccccc3)c2-c2ccccc2)cc1 | 52.2% | 69% | 101% | 91.9% | 71.1% | 86.4% | 89.3% | 88.4% | 85.7%
COc1cc2c3c(n(CCCNC(C)C)c(=O)c2cc1OC)-c1nc2c(cc1C3=O)OCO2 | 43.9% | 49.1% | -86.9% (active) | -62.8% (active) | -89.8% (active) | -60.4% (active) | 65.5% | -90.1% (active) | -9.99% (active)
CCCn1c(=O)c2[nH]c(-c3ccc(OCc4nc5ccc(C(F)(F)F)cc5[nH]4)cc3)nc2n(CCC)c1=O | 33.2% | 41.7% | 63% | 70% | 28.3% | 25.2% | 76.7% | 55.5% | 30.8%
Cc1ccc(-c2nc(Nc3ccccc3C(=O)O)c3ccccc3n2)cc1 | 10.7% | -23.5% (active) | 23.4% | 14.5% | 7.7% (active) | 6.7% (active) | 5.44% (active) | 8.37% (active) | -26.9% (active)
COc1ccccc1[C@H]1C(C(=O)c2ccc(Cl)cc2)C2(N[C@@H]1c1ccccc1)C(=O)Nc1ccc(Cl)cc12 (stereo partly specified) | 5.84% (active) | -1.27% (active) | -44.4% (active) | 6.3% (active) | -4.87% (active) | 10.1% | -18.8% (active) | 9.71% (active) | -43.9% (active)
CN1CCN(Cc2ccc(NC(=O)c3cncc(C#Cc4cnc5ccc(N[C@H]6CCOC6)nn45)c3)cc2C(F)(F)F)CC1 | -64.7% (active) | -67.7% (active) | -79.6% (active) | -69.8% (active) | -84.4% (active) | -62.6% (active) | -96.4% (active) | -89.7% (active) | -94% (active)
Cc1ccc2nc(-c3ccc(-c4nnc(SCC(=O)Nc5ccc(Br)cc5)o4)cc3)[nH]c2c1 | 50.8% | 86.8% | 59.9% | 82.8% | 45.1% | 67.4% | 105% | 70.4% | 80.6%
CCOC(=O)C1=C(N)N(c2ccccc2)C2=C(C(=O)CC(C)(C)C2)C1c1ccccc1OC (stereo unspecified) | 92.7% | 105% | 112% | 107% | 89.7% | 101% | 101% | 113% | 88.7%
O=C(c1ccc(O)cc1)C1[C@H](c2ccc(Br)cc2)[C@@H](c2ccccc2)NC12C(=O)Nc1ccc(Br)cc12 (stereo partly specified) | 22.2% | 39.3% | -25.1% (active) | -28% (active) | -18% (active) | 8.14% (active) | -83.9% (active) | -24.7% (active) | -54% (active)
O=C(COc1ccc(NC(=O)Nc2ccc(Cl)cc2)cc1)N=Nc1c(O)[nH]c2ccc([N+](=O)[O-])cc12 | 7.65% (active) | 22.2% | 17% | 19.9% | -36.4% (active) | -37.8% (active) | 26.3% | -46.6% (active) | -54.6% (active)
COc1ccc(-c2cc(-c3cc(C(=O)c4ccccc4)n4ccc(C)cc34)nc(N)c2C#N)cc1 | 65.1% | 22.4% | 78.5% | 78.9% | 53.3% | 58.1% | 80.9% | 85.4% | 48.6%
COc1ccc(-c2cc(C(=O)N=Nc3c(O)[nH]c4ccc(Br)cc34)c3ccccc3n2)cc1 | 58.4% | 96.3% | 52.7% | -59.9% (active) | -6.48% (active) | 16.9% | 23.4% | 23.1% | 11.1%
CN(C(=O)c1ccc(C(F)(F)F)cc1C(F)(F)F)c1sc2c(c1C#N)CCC(=O)C2 | 1.04% (active) | 20.8% | 101% | 18.9% | 85.8% | 25.2% | 94.4% | 74.3% | 51.9%
O=C1Nc2ccc(F)cc2/C1=C/c1cccc(OCc2ccccn2)c1 | 45% | 24.1% | -9.87% (active) | -0.341% (active) | 3.16% (active) | 1.75% (active) | 74.1% | 15.4% | -5.96% (active)
O=C(NO)c1ccc(CNC(=O)[C@H]2Cc3c([nH]c4ccccc34)[C@H](c3ccc(Cl)cc3)N2)cc1 | -2.39% (active) | 26.9% | 4.26% (active) | -51.6% (active) | 3% (active) | 1.03% (active) | -53.2% (active) | 19.6% | -33.5% (active)
Cc1ccc(-c2cc(C(=O)N=Nc3c(O)[nH]c4ccc(Br)cc34)c3ccccc3n2)cc1 | 75.2% | 86.3% | 45.1% | 34.1% | 28.5% | 27.4% | 45.5% | – | 31.2%
COc1cnc2c(c1)C(=O)c1c-2n(CCCNC(C)C)c(=O)c2cc(OC)c(OC)cc12 | 36.2% | 56.4% | 44% | -24.9% (active) | 11.8% | 25.5% | 48.9% | 29.5% | 8.82% (active)
N#Cc1c(NC(=O)c2ccc(C(O)(C(F)(F)F)C(F)(F)F)cc2)sc2c1CCC(=O)C2 | -60.5% (active) | -64.4% (active) | -45.2% (active) | -52.8% (active) | -62.1% (active) | -77.7% (active) | -95.6% (active) | -53.8% (active) | -90% (active)
CN1CCCN(Cc2ccc(C(=O)Nc3cccc(Nc4ccc5c(O)cccc5n4)c3)cc2C(F)(F)F)CC1 | -27.7% (active) | -75.2% (active) | -96.5% (active) | -92.7% (active) | -96.5% (active) | -67.4% (active) | -85.3% (active) | -11% (active) | -94.5% (active)
C=C(C)[C@@H]1CC[C@]2(COP(=O)(OCC)OCC)CC[C@]3(C)[C@H](CC[C@@H]4[C@@](C)(CCCN)[C@H](C(=C)C)CC[C@]43C)[C@@H]12 | 19% | -8.75% (active) | 14.3% | 12.4% | 6.11% (active) | -31.4% (active) | 10.7% | 16.8% | 5.69% (active)
CN1CCN(c2ccc(Nc3nc(N4CCN(S(=O)(=O)c5ccc(F)cc5)CC4)c4sccc4n3)cc2)CC1 | -62.7% (active) | 65.2% | -100% (active) | -63.8% (active) | -77.6% (active) | -51.1% (active) | -90.7% (active) | -74.8% (active) | -96.7% (active)
COc1ccc(N(C)c2cc(C#N)nc3ccccc23)cc1N | 20.8% | 94.1% | -22.4% (active) | 19% | 9.87% (active) | 6.17% (active) | 7.99% (active) | 9.27% (active) | 3.98% (active)
O=C(/C=C/Nc1ccccc1)c1ccc2c(c1)Nc1ccccc1S2 | 78.1% | 95.6% | 85% | 89.3% | 68.6% | 79.2% | 95.4% | 87% | 61.5%
O=C(CSc1nnc(-c2ccc3nc(-c4ccccc4)[nH]c3c2)o1)Nc1ccc(Cl)cc1 | 23.8% | 55% | 40.2% | 66.8% | 16.3% | 36.4% | 22.2% | 33% | 55.8%
